Experimental data reported in the supplement of paper PMC11732987, “Enantioselective OTUD7B fragment discovery through chemoproteomics screening and high-throughput optimisation” (Communications Chemistry, 2025).

What was measured:
Test in all cases: log2 ratio of Biotin-Ahx-Ub-VS probe labelling (fragment/DMSO); higher = less target engagement (more negative = stronger competition), active = hit call of the paper (q ≤ 0.05, log2 ratio ≤ -1)
Details in all cases: compound concentration: 200 uM; treatment time: 3 h
[1] = molecular target: T1, USP19 (UniProt O94966)
T1 sequence (whole entry): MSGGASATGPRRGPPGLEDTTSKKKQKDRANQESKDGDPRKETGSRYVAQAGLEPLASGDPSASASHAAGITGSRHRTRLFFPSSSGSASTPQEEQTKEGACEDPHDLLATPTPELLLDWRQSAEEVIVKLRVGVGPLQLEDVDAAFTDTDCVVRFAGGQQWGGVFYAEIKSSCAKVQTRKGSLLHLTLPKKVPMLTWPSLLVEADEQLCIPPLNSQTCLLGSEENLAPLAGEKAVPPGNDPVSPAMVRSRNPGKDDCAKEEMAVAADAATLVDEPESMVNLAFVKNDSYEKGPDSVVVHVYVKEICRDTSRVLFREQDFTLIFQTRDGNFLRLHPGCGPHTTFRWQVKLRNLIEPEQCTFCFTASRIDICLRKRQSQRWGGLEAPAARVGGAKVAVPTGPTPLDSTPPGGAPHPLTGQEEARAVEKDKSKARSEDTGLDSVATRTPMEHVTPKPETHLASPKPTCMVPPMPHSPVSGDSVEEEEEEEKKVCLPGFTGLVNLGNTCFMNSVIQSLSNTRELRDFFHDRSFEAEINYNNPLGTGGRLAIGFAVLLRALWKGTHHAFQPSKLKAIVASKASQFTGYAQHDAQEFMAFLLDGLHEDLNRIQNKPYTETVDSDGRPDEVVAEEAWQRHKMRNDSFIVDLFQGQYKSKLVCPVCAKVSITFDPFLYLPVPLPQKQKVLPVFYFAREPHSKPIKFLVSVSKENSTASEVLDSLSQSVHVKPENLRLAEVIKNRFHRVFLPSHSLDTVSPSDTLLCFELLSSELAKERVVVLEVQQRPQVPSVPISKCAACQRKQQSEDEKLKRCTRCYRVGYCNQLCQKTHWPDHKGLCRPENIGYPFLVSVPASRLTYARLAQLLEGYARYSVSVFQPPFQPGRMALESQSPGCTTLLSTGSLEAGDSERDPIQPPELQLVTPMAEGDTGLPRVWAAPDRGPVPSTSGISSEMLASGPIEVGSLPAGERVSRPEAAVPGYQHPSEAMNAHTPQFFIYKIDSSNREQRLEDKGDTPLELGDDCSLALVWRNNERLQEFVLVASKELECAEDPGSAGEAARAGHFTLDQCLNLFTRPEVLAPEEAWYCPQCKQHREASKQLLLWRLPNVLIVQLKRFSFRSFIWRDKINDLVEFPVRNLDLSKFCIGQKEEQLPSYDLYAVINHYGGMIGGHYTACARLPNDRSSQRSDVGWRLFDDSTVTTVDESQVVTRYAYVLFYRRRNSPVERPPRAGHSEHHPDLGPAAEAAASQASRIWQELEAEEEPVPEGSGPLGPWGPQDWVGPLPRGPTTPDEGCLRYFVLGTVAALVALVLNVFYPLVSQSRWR
How it was run: (§1)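 HEK293T lysate, 495 µg per sample in Tris/CHAPS/IGEPAL buffer with protease inhibitors, was treated in triplicate with fragment at 200 µM or vehicle for 3 h and then with Biotin-Ahx-Ub-VS at 0.5 µM final for 1 h. Labelled DUBs were NeutrAvidin-enriched, digested with LysC and trypsin, and run by diaPASEF LC-MS/MS. Spectronaut label-free quantities were global-median-normalised, and values are average log2 fragment/vehicle ratios by unpaired t-test on proteins with ≥2 unique peptides.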

[2] = molecular target: T2, USP22 (UniProt Q9UPT9)
T2 sequence (whole entry): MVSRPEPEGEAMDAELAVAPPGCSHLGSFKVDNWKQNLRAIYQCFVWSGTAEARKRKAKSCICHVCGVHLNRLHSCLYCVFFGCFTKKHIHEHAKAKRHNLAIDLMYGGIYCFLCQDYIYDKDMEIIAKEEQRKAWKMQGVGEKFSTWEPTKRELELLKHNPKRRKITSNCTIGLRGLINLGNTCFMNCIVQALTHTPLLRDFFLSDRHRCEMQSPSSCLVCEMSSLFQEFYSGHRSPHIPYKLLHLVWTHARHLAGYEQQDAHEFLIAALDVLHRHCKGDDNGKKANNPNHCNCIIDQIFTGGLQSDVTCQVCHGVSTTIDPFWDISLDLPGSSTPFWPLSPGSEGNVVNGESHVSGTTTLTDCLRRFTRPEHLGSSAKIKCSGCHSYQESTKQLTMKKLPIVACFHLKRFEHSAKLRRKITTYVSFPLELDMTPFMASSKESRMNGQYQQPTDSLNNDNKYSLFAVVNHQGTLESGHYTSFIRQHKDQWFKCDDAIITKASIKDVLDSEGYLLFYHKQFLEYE
How it was run: as §1

[3] = molecular target: USP24 (UniProt Q9UPU5)
How it was run: as §1

[4] = molecular target: T3, USP25 (UniProt Q9UHP3)
T3 sequence (whole entry): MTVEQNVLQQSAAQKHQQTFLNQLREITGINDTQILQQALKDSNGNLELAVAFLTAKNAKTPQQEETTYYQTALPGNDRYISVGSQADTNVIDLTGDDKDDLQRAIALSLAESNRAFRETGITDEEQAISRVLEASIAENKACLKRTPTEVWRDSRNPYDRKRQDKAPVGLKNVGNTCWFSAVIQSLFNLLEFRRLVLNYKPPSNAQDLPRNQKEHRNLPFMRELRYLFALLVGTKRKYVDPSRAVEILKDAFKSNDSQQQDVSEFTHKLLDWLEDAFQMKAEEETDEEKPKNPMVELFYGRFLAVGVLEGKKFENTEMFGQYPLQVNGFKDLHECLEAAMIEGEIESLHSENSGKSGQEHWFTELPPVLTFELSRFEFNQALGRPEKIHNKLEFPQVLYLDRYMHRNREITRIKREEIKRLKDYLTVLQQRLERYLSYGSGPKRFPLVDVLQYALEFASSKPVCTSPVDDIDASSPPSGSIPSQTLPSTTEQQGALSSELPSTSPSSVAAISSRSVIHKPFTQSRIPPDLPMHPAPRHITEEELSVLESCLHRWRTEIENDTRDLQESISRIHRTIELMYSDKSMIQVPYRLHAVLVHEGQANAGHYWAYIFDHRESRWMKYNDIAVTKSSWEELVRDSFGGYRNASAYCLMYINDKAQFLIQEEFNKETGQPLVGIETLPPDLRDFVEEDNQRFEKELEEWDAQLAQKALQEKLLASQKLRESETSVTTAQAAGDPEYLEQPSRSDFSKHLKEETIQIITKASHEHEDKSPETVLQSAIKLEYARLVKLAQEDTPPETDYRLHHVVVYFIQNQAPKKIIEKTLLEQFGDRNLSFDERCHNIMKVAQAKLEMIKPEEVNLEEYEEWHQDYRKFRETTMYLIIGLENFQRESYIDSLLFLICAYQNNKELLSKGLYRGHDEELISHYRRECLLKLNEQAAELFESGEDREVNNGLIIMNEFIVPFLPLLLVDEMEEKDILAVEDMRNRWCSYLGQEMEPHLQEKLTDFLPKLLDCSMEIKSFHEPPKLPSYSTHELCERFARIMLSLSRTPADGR
How it was run: as §1

[5] = molecular target: T4, USP28 (UniProt Q96RU2)
T4 sequence (whole entry): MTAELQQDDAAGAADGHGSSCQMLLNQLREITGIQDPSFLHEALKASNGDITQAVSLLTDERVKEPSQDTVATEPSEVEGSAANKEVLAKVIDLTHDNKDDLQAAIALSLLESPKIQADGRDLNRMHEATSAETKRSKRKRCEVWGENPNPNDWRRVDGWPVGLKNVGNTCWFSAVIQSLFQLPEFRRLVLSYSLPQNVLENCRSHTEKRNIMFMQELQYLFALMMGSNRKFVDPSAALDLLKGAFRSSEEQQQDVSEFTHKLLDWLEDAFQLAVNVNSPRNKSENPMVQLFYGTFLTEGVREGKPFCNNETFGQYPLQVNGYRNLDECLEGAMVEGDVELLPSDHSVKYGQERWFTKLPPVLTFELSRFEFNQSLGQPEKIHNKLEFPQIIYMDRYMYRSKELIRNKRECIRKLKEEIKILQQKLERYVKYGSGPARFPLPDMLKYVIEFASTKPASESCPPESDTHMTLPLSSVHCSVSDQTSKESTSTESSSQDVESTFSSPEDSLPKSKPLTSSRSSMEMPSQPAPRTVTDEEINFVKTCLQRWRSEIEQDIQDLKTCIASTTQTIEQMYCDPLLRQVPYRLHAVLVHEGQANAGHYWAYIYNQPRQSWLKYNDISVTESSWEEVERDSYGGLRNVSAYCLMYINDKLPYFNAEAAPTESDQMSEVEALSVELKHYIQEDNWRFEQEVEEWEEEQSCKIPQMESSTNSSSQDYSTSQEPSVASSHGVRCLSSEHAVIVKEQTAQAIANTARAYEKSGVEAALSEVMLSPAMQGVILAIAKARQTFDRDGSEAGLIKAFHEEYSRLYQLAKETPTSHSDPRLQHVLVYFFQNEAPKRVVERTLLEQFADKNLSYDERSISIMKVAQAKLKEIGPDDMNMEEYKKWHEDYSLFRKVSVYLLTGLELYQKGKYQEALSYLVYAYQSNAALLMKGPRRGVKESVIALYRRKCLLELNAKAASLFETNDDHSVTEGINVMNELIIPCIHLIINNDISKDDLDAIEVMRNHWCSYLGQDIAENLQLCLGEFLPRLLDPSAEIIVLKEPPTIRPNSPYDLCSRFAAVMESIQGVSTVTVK
How it was run: as §1

Measured: log2 ratio of Biotin-Ahx-Ub-VS probe labelling

Sequence of USP24 (Q9UPU5 whole entry): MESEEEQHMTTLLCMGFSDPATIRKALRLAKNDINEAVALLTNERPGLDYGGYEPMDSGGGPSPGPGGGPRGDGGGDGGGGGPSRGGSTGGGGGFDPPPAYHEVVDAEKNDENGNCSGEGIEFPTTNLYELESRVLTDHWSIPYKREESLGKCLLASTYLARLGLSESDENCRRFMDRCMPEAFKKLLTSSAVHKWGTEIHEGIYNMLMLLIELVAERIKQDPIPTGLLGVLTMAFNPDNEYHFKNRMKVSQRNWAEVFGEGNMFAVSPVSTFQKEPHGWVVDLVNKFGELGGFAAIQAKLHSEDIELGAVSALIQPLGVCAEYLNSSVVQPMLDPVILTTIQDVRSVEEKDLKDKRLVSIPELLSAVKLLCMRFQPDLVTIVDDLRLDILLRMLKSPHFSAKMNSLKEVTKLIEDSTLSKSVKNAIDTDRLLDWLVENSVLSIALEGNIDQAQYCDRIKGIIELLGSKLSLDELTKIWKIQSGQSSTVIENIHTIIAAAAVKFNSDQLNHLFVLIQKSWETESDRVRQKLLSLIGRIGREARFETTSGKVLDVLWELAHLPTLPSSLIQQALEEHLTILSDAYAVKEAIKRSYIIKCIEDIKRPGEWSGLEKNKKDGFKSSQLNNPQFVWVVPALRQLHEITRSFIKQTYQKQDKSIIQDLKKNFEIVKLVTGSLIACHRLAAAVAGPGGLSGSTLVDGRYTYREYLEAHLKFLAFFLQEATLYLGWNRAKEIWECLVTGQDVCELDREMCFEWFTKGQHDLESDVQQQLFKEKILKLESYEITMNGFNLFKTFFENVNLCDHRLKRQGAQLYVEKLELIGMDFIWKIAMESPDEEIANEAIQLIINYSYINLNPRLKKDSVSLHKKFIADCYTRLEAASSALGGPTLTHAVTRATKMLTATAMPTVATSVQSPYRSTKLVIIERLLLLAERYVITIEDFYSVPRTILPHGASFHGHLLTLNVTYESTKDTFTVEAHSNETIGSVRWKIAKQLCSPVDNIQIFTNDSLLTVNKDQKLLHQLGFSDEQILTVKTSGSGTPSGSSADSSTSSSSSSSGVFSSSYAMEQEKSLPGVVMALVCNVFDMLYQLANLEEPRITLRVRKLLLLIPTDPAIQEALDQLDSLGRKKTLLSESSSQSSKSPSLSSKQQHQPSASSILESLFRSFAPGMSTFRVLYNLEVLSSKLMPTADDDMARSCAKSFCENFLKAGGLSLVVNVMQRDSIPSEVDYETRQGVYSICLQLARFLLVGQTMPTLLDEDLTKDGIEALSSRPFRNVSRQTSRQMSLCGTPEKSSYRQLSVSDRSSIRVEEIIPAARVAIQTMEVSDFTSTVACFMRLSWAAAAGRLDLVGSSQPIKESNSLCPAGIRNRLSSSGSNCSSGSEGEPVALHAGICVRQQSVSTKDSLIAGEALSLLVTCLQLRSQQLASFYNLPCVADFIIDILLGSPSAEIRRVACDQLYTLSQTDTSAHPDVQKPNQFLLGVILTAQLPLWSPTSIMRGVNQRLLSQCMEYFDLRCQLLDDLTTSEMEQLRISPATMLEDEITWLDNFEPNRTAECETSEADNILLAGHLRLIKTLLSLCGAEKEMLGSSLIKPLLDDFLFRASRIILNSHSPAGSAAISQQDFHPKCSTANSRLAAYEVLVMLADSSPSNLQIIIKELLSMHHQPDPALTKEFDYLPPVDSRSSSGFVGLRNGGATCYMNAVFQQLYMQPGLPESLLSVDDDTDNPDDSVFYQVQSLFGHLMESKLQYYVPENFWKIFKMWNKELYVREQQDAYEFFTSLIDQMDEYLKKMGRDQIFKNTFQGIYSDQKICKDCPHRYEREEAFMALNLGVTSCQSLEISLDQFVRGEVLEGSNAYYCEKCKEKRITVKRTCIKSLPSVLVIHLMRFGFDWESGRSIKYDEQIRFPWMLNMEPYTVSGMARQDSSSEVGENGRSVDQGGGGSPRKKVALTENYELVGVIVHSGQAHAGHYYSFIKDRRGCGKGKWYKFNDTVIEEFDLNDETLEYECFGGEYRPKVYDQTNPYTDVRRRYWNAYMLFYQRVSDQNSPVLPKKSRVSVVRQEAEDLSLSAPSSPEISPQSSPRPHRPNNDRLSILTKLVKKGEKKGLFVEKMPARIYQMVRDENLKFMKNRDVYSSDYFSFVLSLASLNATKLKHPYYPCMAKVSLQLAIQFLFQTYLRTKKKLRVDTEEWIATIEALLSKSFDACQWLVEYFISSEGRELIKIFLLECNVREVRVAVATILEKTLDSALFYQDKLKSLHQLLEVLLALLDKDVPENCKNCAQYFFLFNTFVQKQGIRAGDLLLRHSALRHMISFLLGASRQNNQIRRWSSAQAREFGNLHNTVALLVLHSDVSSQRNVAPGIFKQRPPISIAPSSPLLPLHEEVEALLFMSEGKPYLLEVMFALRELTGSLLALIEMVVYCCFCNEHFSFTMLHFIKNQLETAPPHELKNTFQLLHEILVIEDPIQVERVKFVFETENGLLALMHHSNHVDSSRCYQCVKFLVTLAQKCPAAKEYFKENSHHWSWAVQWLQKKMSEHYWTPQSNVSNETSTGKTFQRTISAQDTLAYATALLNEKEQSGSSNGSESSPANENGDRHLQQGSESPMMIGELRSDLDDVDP

O=C(CCl)NCc1noc(C2CC2)n1
inactive: [1] 0.0297 | [2] -0.122 | [3] -0.225 | [4] -0.329 | [5] -0.393
